Bioassay records from PubChem.
The list is not random: actives were taken first. Their share in the collection is about 21%.
IL-1B inflam inh – blocks inflammasome-driven IL-1 beta release. THP-1 LPS/ATP IL-1B secretion, AlphaLISA, 16 h; active compounds read low. activity change, % at 57.5 µM. actives 4.7% (n = 360,000). AID 743279; in the data active means activity change below about -50%; inconclusive means mostly about -30% to -49%
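THP-1 cells pretreated 1 hr with compounds (up to 57.5 uM final), then stimulated with LPS (250 ng/mL final) plus ATP (1.25 mM final); secreted IL-1B measured by AlphaLISA after 16 hr, decreased signal indicating inhibition.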
ClpP mod – qHTS Assay for Activators of ClpP | purified B. subtilis ClpP, FRET peptide cleavage, 20 min | Potency, µM (doses to about 57.5 µM) | AID 651965, 2013 | ATP-dependent Clp protease proteolytic subunit (Bacillus subtilis (strain 168)), P80244 | actives 1.9% (n = 340,000); active means well fitted falling curve with a large enough effect; inconclusive means small, poorly fitted or top-dose-only effect; inactive means no such curve, though single readings can be large or run the other way; further: the source files actives as falling curves though it sought activators and does not explain the sign; nearly all actives have a fitted effect of over 65% in size
Target sequence (P80244 whole entry, looked up): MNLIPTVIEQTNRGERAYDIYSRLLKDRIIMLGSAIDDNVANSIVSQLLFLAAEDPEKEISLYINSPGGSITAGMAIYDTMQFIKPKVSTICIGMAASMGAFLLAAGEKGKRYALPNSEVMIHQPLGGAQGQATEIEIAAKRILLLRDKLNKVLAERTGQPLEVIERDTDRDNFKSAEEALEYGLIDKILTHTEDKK
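ClpP 10 microg/mL final, pH 8 Tris/KCl buffer with BSA, glycerol, Tween-20; compound pinned in; FRET-FV substrate; RT 20 min; Ex320/Em430; ΔFRET vs ADEP 5.8 microM, DMSO, no enzyme.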
D3 ag – agonists of human D3 dopamine receptor; P35462; D3R DiscoveRx beta-arrestin cells, luminescence, 90 min; max activation, %; actives 0.58% (n = 410,000); in the data active means max activation above about 30%
Target sequence (P35462 whole entry, looked up): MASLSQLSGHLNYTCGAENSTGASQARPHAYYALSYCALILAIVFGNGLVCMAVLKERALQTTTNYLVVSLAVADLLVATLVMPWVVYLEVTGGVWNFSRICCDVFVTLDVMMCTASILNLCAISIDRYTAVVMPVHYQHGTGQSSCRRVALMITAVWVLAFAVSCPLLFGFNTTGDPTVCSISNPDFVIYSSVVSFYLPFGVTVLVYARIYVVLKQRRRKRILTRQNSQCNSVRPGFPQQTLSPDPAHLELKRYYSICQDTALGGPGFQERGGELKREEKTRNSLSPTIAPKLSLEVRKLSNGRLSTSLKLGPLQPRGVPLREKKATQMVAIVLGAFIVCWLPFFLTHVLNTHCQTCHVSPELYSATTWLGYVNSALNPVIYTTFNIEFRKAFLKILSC
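Agonist-mode cell screen: cells plated at 1500/well and incubated overnight at 37 °C, then exposed to library compounds for 90 min at 37 °C. Detection reagent was added for 30–60 min at room temperature, and luminescence was read.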
DT40 TDP1 no CPT – qHTS for Inhibitors of human tyrosyl-DNA phosphodiesterase 1 (TDP1): qHTS in cells in absence of CPT. DT40 Tdp1-/- hTDP1 cells, no CPT, ATP luminescence, 48 h. Potency, µM (titrated, usually from 46.2 µM), actives largely listed as inhibitors. actives 15% (n = 420,000); further: nearly all actives have a fitted effect of over 55% in size
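DT40 Tdp1-/-;hTDP1 cells, no CPT (DMSO vehicle only), 400 cells/well; compounds pin-transferred; ≥48 hr, 37 °C; CellTiter-Glo 30 min RT dark, luminescence read.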
TDP1 cell CPT – DT40-hTDP1 cell growth loss with CPT; Potency, µM (series often up to 46.2 µM), usual class: inhibitors; actives 12% (n = 420,000); chicken DT40 Tdp1-/-;hTDP1 cells + 20 nM CPT, ATP luminescence, 48 h; further: nearly all actives have a fitted effect of over 55% in size
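Cell growth measured by CellTiter-Glo luminescence after a minimum 48 h, 37 C compound exposure with 20 nM CPT in Tdp1-knockout DT40 cells stably expressing hTDP1, seeded 400/well; qHTS titration format.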
D3 antag – blocks the human D3 dopamine receptor; P35462; AID 652054; max response, negative = inhibition, %; actives 2.5% (n = 360,000); D3R cells, DiscoveRx beta-arrestin luminescence, antagonist mode; active compounds read low; in the data active means max response below about -50%; inconclusive means no clear call, values can overlap the other calls
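Cells expressing the human receptor were seeded at 1500 cells/well, incubated overnight at 37 degrees C in 5% CO2, then exposed to library compounds with dopamine controls for 90 minutes at 37 degrees C before luminescent detection.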
Of the large screens only hits and unclear results are named; the others gave an inactive call. Unless noted, the call rests on the fitted dose curve; in most records, active means well fitted inhibition curve with a large enough effect; inconclusive means small, poorly fitted or top-dose-only effect; inactive means flat fitted curve, though single readings scatter.

CCc1nn(CC(=O)NCc2ccccc2)c(=O)c2cccn12	none (no result: IL-1B inflam inh, D3 antag)
Cc1ccc(S(=O)(=O)c2nc(S(C)(=O)=O)sc2N2CCOCC2)cc1	IL-1B inflam inh -59
COc1cc(/C=C(/C#N)C(=O)Nc2cc(C(F)(F)F)ccc2Cl)ccc1OCC(=O)Nc1cccc(C(F)(F)F)c1	DT40 TDP1 no CPT 23.1µM, TDP1 cell CPT 18.4µM (no result: ClpP mod)
O=C1c2ccccc2C(c2nnnn2-c2ccc3c(c2)OCCO3)N1Cc1ccc(F)cc1 (configuration not stated)	DT40 TDP1 no CPT inconclusive, TDP1 cell CPT inconclusive
COc1ccc(OCCN(C)CC(=O)Nc2c(C)cccc2C)cc1	ClpP mod 20µM, DT40 TDP1 no CPT 23µM, TDP1 cell CPT inconclusive, D3 antag inconclusive
CCN(Cc1ccc(OC)c(COC)c1)CC1CCCN(CCc2cccc(F)c2)C1 (configuration not stated)	IL-1B inflam inh inconclusive, DT40 TDP1 no CPT inconclusive, TDP1 cell CPT inconclusive
Cc1ccc(C)c(NC(=O)CN(C)S(=O)(=O)c2ccc3c(c2)CCC(=O)N3)c1	none (no result: IL-1B inflam inh, D3 antag)
COc1cc2cc[n+]3cc4c(OC)c(OC)ccc4cc3c2cc1OC	DT40 TDP1 no CPT 2.91µM, TDP1 cell CPT 2.31µM (no result: IL-1B inflam inh, ClpP mod, D3 ag, D3 antag)
CCCCCCCNC(=O)C1(CC2CC(c3ccccc3)=NO2)CCN(C(=O)OC(C)(C)C)CC1 (configuration not stated)	DT40 TDP1 no CPT 18µM, TDP1 cell CPT inconclusive
CC1CCN(C(=O)CCc2ccc(Oc3cc([N+](=O)[O-])cc([N+](=O)[O-])c3)cc2)CC1	IL-1B inflam inh -57, DT40 TDP1 no CPT inconclusive, TDP1 cell CPT inconclusive
COc1ccccc1/C=C/C(=O)c1ccccc1	DT40 TDP1 no CPT 13µM, TDP1 cell CPT inconclusive
O=C(Nc1cccc(S(=O)(=O)N2CCCCCC2)c1)C1CCN(C(=O)c2ccc(F)cc2)CC1	DT40 TDP1 no CPT inconclusive, TDP1 cell CPT inconclusive
CCn1cc(C(=O)N(C)c2ccccc2F)c2cc(OC)c(OC)cc2c1=O	IL-1B inflam inh inconclusive, TDP1 cell CPT inconclusive
O=C(COC(=O)c1ccccc1)Nc1cccc(S(=O)(=O)N2CCCCC2)c1	none
CCCCC1=CC2=C(c3ccco3)C(=O)C(C)(OC(=O)c3ccc(OC)cc3)C(=O)C2=CN1C1CCCCC1 (configuration not stated)	DT40 TDP1 no CPT 4.61µM, TDP1 cell CPT 4.61µM, D3 antag -91.2
CCOC(=O)c1c(C)[nH]c(C)c1S(=O)(=O)N1CCN(c2ccc(Cl)cc2)CC1	DT40 TDP1 no CPT inconclusive, TDP1 cell CPT inconclusive (no result: IL-1B inflam inh, D3 antag)
COc1ccc2ccccc2c1CNC(=O)CC1C(=O)NCCN1CC(C)(C)C (configuration not stated)	none
COC(=O)c1ccc2nc(-c3ccccc3)c(Cc3cccc(F)c3)n2c1	DT40 TDP1 no CPT inconclusive, TDP1 cell CPT inconclusive
COc1ccc(NS(=O)(=O)c2cc(-c3cnc(C4CC4)o3)ccc2C)cc1	DT40 TDP1 no CPT 4.6µM, TDP1 cell CPT 6.5µM
O=C(c1ccc(N2CCN(C(=O)c3ccc(F)cc3F)CC2)cc1)c1cccc(F)c1	DT40 TDP1 no CPT inconclusive, TDP1 cell CPT inconclusive
CCOC(=O)N1CCN(C(=O)/C(=C/c2cccs2)NC(=O)c2ccc(OC)c(OC)c2)CC1	none (no result: ClpP mod)
O=C(COC(=O)C12CC3CC(CC(O)(C3)C1)C2)Nc1cccc(Br)c1	TDP1 cell CPT inconclusive
Cc1nc(C)c(C(=O)Nc2cccc(F)c2)s1	none (no result: ClpP mod)
O=C(Nc1nnc(SCc2cc(=O)c3ccccc3[nH]2)s1)c1ccccc1	DT40 TDP1 no CPT 7.31µM, TDP1 cell CPT 23.1µM (no result: IL-1B inflam inh, D3 antag)
COc1ccc(CN2C(=NC(=O)c3ccccc3)SC3CS(=O)(=O)CC32)cc1OC (configuration not stated)	IL-1B inflam inh -56.7
CN(Cc1ccccn1)Cc1cn(Cc2ccccc2)nc1-c1ccc2c(c1)OCO2	IL-1B inflam inh inconclusive, DT40 TDP1 no CPT 23.1µM (no result: ClpP mod)
O=C(CCc1nc2ccccc2c(=O)[nH]1)Nc1cccc(S(=O)(=O)N2CCCCC2)c1	DT40 TDP1 no CPT 20.6µM, TDP1 cell CPT inconclusive
CCCC(=O)N1CCC1(C)C(=O)Nc1scc(C)c1C#N (configuration not stated)	DT40 TDP1 no CPT 14.6µM, TDP1 cell CPT 20.6µM
N#CCSc1ccccc1NC(=O)COC(=O)CCN1C(=O)C2CC=CCC2C1=O (configuration not stated)	none
COc1ccc(CN(Cc2cc3cccc(C)c3n3nnnc23)C(=O)N2CCOCC2)cc1	DT40 TDP1 no CPT inconclusive, TDP1 cell CPT 16µM
CC1(C)C2CCC1(C)C(OCC[N+](C)(C)CC(=O)OC1CCCCC1)C2 (configuration not stated)	DT40 TDP1 no CPT 0.65µM, TDP1 cell CPT 1.2µM
Cc1ccccc1Cc1c(C)nc2c(C(=O)NCc3ccc4c(c3)OCO4)cnn2c1C	DT40 TDP1 no CPT inconclusive, TDP1 cell CPT 18µM, D3 antag -81
FC(F)(F)c1cccc(N2CCN(Cc3cccnc3)CC2)c1	D3 antag -74
COC(=O)c1ccc(Cn2c(C)c(C(=O)NCc3ccco3)sc2=O)o1	IL-1B inflam inh -56
CC(=O)n1cc(N(C(=O)CCl)c2ccc(Cl)cc2)c2ccccc21	DT40 TDP1 no CPT 1.3µM, TDP1 cell CPT 1.46µM, D3 antag -57.9
COc1ccccc1CNC(=O)CCC(=O)N1CC(C)Sc2ccccc21 (configuration not stated)	DT40 TDP1 no CPT inconclusive, TDP1 cell CPT 18µM
COC(=O)CSc1cc(SCC(=O)OC)c(C#N)c(SCC(=O)OC)c1	IL-1B inflam inh -113
COc1ccc(-c2noc(N3CCCC(C(=O)Nc4ccc(F)cc4F)C3)n2)cc1 (configuration not stated)	DT40 TDP1 no CPT inconclusive, TDP1 cell CPT inconclusive
